Screening results (PubChem BioAssay)
Rpn11 inh: inhibitors of human proteasome Rpn11 | O00487 | human 26S proteasome, Ub4-pepOG fluorescence polarization; 20S core pre-blocked with epoxomicin | inhibition, % at 20 µM | 360,000 compounds, 0.59% hits;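 active = inhibition at 20 µM, scaled to each plate's controls, above about 33%, limit read from the data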
HNF4A DNA FP: change in binding of human HNF4 alpha to DNA; P41235; HNF4a-FITC DNA binding, fluorescence polarization, 1 h; activity change, % at 10 µM; 360,000 compounds, 0.3% hits; in the data active = activity change above about 30%, passing the limit was not always enough
TPT1 inhibitor: blocks Candida albicans tRNA 2'-phosphotransferase | recombinant caTPT1, FP RNA substrate dephosphorylation | inhibition, % at 5 µM | 300,000 compounds, 0.81% hits | AID 1962;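 active = inhibition above the mean of all tested compounds plus 3 SD, set per screening campaign, cut at about 24% in these data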;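 also: plate controls were DMSO alone for no effect and ferristatin control at 100 nM for full effect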
CendR NRP1 mod: alters CendR peptide binding to human NRP-1; 360,000 compounds, 0.85% hits; FAM-RPARPAR peptide binding to NRP-1, fluorescence polarization; O14786; AID 602438; inhibition, % at 25 µM;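 active = inhibition or corrected inhibition above about 18%, plus a signal ratio from 0.5 to 1.5, limit read from the data, passing the limit was not always enough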
Target sequence (O14786 whole entry, looked up): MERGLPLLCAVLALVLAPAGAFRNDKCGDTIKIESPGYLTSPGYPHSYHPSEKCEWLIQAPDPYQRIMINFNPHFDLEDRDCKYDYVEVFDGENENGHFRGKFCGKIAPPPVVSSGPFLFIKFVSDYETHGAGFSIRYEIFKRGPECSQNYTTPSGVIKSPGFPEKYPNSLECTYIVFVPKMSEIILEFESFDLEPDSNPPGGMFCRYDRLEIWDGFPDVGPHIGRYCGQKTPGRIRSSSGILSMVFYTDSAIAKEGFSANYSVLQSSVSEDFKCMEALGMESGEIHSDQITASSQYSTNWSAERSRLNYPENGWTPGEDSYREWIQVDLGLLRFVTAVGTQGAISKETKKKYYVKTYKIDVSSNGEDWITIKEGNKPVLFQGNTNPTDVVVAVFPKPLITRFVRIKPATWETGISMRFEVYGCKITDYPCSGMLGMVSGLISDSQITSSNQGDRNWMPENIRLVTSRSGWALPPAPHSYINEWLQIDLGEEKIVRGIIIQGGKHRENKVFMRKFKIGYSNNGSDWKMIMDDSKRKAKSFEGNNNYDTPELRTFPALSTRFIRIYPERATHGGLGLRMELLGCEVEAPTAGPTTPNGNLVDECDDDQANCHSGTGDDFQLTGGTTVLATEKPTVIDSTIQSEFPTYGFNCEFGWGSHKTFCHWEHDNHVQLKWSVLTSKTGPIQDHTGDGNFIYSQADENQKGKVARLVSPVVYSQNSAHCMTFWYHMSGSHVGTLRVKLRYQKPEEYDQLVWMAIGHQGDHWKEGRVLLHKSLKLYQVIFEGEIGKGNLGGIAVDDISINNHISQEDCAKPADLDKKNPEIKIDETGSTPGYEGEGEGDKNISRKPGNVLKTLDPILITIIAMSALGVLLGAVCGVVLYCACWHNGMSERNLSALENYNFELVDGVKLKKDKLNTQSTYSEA
Fh CTSL1 inh: cathepsin L1 inhibition, PFM18AAP counter-screen | inhibition, % at 5.96 µM | 300,000 compounds, 0.49% hits | recombinant F. hepatica cathepsin L1, Z-Leu-Arg-MCA fluorescence;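 active = inhibition above the mean of all tested compounds plus 3 SD, set per screening campaign, cut at about 17% in these data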;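 also: 0% = plate median of test compound wells and 100% = 1 µM Z-Phe-Ala-diazomethylketone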
PHOSPHO1 inh: blocks human PHOSPHO1 phosphatase activity | inhibition, % at 13.3 µM | recombinant PHOSPHO1, absorbance phosphatase assay | 290,000 compounds, 1.1% hits; in the data active = inhibition above about 60%
TPT1 inh confirm: confirmation of Candida albicans TPT1 inhibitors. shares compounds with TPT1 inhibitor. inhibition, % at 5 µM. recombinant caTPT1, fluorescence polarization, RNase T1 coupled. 2,400 compounds, 74% hits. AID 2149;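 active = inhibition above the primary screen limit, the mean inhibition of all tested compounds plus 3 SD, cut at about 25% in these data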
RNase T1 counter: blocks Aspergillus oryzae RNase T1, a TPT1 counter-screen. shares compounds with TPT1 inhibitor. RNase T1 cleavage, fluorescence polarization, 1536-well. inhibition, % at 5 µM. 2,400 compounds, 83% hits;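 active = inhibition above the solvent-only control well mean plus 3 SD, limit set per screening run, cut at about 23% in these data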;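 also: plate controls were DMSO wells with enzyme for no effect and wells without RNase T1 for full effect; inhibitors block cleavage so intact labeled substrate keeps polarization high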
Numbers without * were called inactive; nt = not tested or not shown. Only some compounds are listed: those with a hit (about 3.3% of all), similar ones and a draw of the others.

SMILES	Rpn11 inh	HNF4A DNA FP	TPT1 inhibitor	CendR NRP1 mod	Fh CTSL1 inh	PHOSPHO1 inh	TPT1 inh confirm	RNase T1 counter
CCn1c(Cc2ccccc2)nnc1SCC(=O)Nc1ccc2c(c1)OCO2	1	-3	-3	-2	4	18	nt	nt
CCOC(=O)C1=CCC2C(=O)N(C)C(=O)C12 (centres undefined)	-1	0	nt	-4	nt	nt	nt	nt
Nc1c(C(=O)c2ccccc2)sc2snc(SCC(=O)c3ccccc3)c12	38	16	102*	-108	4	32	71*	77*
CCc1ccccc1NC(=O)N1CCCc2ccccc21	-6	-3	nt	12	nt	26	nt	nt
CN1CCS/C1=C/C=C1\SC(=S)N(CC(=O)O)C1=O	nt	171	169*	134	8	21	180*	167*
CC(=O)Nc1ccc(/C=C2/Sc3ccccc3C2=O)cc1	14	1	44*	-25	3	3	43*	51*
Cc1cc(N2CCOCC2)ccc1/C=C1\SC(=O)N(C(C)C)C1=O	26	14	37*	-146	1	38	52*	64*
Cc1ccc2nc(SCC(=O)Nc3ccc4sc(C)nc4c3)c(C#N)cc2c1	8	3	25*	0	-2	4	6	10
COC(=O)C1C2C=CC3(CN(CC4CCCO4)C(=O)C13)O2 (centres undefined)	2	-2	-2	-1	1	0	nt	nt
CN(C)c1ccc(N/C=C/C(=O)c2ccc(F)cc2)cc1	46*	44*	36*	-11	-2	27	49*	59*
COc1ccc(OCC(=O)N/N=C(\C)c2cc3ccccc3o2)cc1	-2	2	27*	4	1	-14	24	35*
CSCCC(NC(=O)c1ccc(Cl)cc1)C(=O)OCC(=O)Nc1cc(Cl)ccc1C#N (centres undefined)	3	1	-1	-8	-2	-11	nt	nt
COc1cccc(NC(=O)NC2CCN(CC(=O)Nc3ccccc3[N+](=O)[O-])CC2)c1	-1	0	2	3	-3	27	nt	nt
N#Cc1c(N)n(-c2cccc(C(=O)O)c2)c2nc3ccccc3nc12	nt	21	36*	128	0	-1	40*	49*
O=[N+]([O-])c1ccc(-c2nn(-c3ccccc3)cc2/C=N/n2c(-c3ccncc3)n[nH]c2=S)cc1	9	-16	2	11	2	-145	nt	nt
CCN(CC)c1ccc(NC(=O)Cn2c(C(C)NC(=O)c3ccccc3)nc3ccccc32)cc1 (centres undefined)	-4	1	53*	-8	1	8	8	11
COc1ccc(C(=O)c2sc3nc(-c4ccccc4)ccc3c2N)cc1OC	30	69*	91*	-68	-1	88*	88*	94*
COCCCNC(=O)C1Cc2cc(S(=O)(=O)N3CCCC3)ccc2N1C(C)=O (centres undefined)	-5	3	-2	-3	-1	12	nt	nt
CCOC(=O)CNC(=O)Cn1cnc2c(nnn2-c2ccc(C)cc2)c1=O	-2	1	1	-2	-3	9	nt	nt
O=C(O)C1Nc2c(Cl)cc(Cl)cc2C2C=CCC12 (centres undefined)	nt	-58	33*	-76	-1	-47	11	16
CCCCCCCCN1C(=O)[C@H](CC(=O)N2CCC(c3ccccc3)CC2)C[C@@]2(C(=O)OC)CC(C)(C)CC=C12	nt	4	nt	4	nt	nt	nt	nt
CC1=NN(c2nc(-c3ccc(C)cc3)cs2)C(=O)C1N=Nc1ccc(C(N)=O)cc1 (centres undefined)	21	8	14	-16	1	24	nt	nt
CCN(CC(=O)Nc1ccc(OC)cc1)C(=O)c1cccc(S(=O)(=O)N2CCN(c3ccccc3)CC2)c1	1	1	nt	18	nt	nt	nt	nt
O=C1Nc2ccc(Br)cc2C12NNc1ccccc1O2 (centres undefined)	nt	95	83*	-226	4	7	105*	110*
COCc1c(C(=O)N2CCN(Cc3ccc(C#N)cc3)CC2)oc2ccccc12	-1	-4	-8	3	1	39	nt	nt
SMILES	Rpn11 inh	HNF4A DNA FP	TPT1 inhibitor	CendR NRP1 mod	Fh CTSL1 inh	PHOSPHO1 inh	TPT1 inh confirm	RNase T1 counter
Cc1cc2c(cc1C)-n1nnnc1C(N(C)Cc1ccccc1)C(=O)N2 (centres undefined)	nt	0	nt	3	nt	nt	nt	nt
CC(C)/C=C1\CC/C(=C\c2ccc(N(C)C)cc2)C1=O	nt	121	121*	59	2	-5	121*	118*
CCOC(=O)c1c(NC(=O)CSc2nnc(C)s2)sc2c1CCN(C)C2	nt	73*	98*	-142	-1	-10	97*	103*
O=C(O)C1Nc2ccc(Br)cc2C2C=CCC12 (centres undefined)	18	-66	29*	-4	-2	nt	11	21
Cn1c(-c2c(N)n(-c3ccccc3)c3nc4ccccc4nc23)nc2ccccc21	11	8	40*	-11	-4	-34	43*	52*
O=C(COc1ccc(Br)cc1Cl)NC(=S)N1CCc2ccccc21	4	3	-4	-4	0	-6	nt	nt
COC(=O)CCCC1=CC2=CC(=O)C(C)(OC(=O)c3cccs3)C(=O)C2=CN1CCc1ccccn1 (centres undefined)	-12	0	-5	12	6	31	nt	nt
Cc1ccc(CNC(=O)C2CCN(S(=O)(=O)c3cccs3)CC2)o1	12	4	1	-12	2	-14	nt	nt
O=C(/C=C\Nc1ccc2c(c1)OCO2)c1cccs1	11	6	10	-34	2	16	nt	nt
CCN1CCC2(CC1)C(C#N)=C(N)Oc1c2sc2nc(C)cc(C)c12	13	6	64*	-33	3	-14	16	25*
CCN1C(=O)S/C(=C\c2ccc(N3CCOCC3)cc2C)C1=O	36	27	39*	-64	2	11	55*	69*
CSc1nnc(C)c(=O)n1COC(=O)COc1ccc(Cl)cc1	0	-3	1	3	-12	-2	nt	nt
O=C1CCCC/C1=C\Nc1ccc(S(=O)(=O)Nc2cnc3ccccc3n2)cc1	nt	10	55*	-27	1	1	33*	45*
COCCNC(=O)c1c(N)sc2c1CCCC2	nt	nt	14	nt	1	11	nt	nt
O=C(CCCn1c(SCC(=O)NCCc2ccccc2)nc2ccccc2c1=O)NCC1CCCO1 (centres undefined)	-3	0	-2	8	0	-8	nt	nt
COC(=O)c1ccc(/C=C(\C#N)c2nc3ccccc3s2)cc1	17	-1	36*	-8	4	38	21	29*
CCC(C(=O)Nc1cc(Cl)c(OC)cc1OC)c1ccccc1 (centres undefined)	-1	3	0	-6	3	-8	nt	nt
